Source: PubChem BioAssay (National Center for Advancing Translational Sciences (NCATS))
IkB sig inh: IkB Signaling | AID 445, 2006 | Potency, µM (series often up to 57.1 µM), inactives show at the top dose IkBa stabilization activation | ABC-DLBCL IkBa-CBG/CBR dual luciferase ratio, 4 h; response scale: scaled: untreated 0%, proteasome inhibitor 100% | actives 0.04% (n = 110,000); active means well fitted curve in the direction sought with a large enough effect in the signal ratio, not every such curve was filed as active; inconclusive means small, poorly fitted or top-dose-only effect, or a change in a side signal; the % refers to the signal ratio;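 further: the direction sought is a rising ratio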
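In this assay, an IκBα–CBG68 fusion accumulates when IKK-driven degradation is blocked; native CBR normalizes for cell number. OCI-Ly3 cells were treated 4 h with compound and doxycycline, then green and red light read after Chroma-Glo addition.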
Imprint erasure: qHTS Assay for Compounds that Induce Erasure of Genomic Imprints | mouse ES Peg3-LacZ reporter, beta-gal luminescence, 40 h | Potency, µM (doses to about 60.7 µM), without a hit: at the top dose activity change, positive = activation, hits mostly activators | actives 0.02% (n = 110,000) | AID 1948, 2009
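Gelatin-coated wells received 300 freshly trypsinized female ES cells with a Peg3LacZ-Neo reporter on the maternal allele, then incubated 40 hours at 37C. BetaGlo was added for 5 minutes at room temperature before a single luminescence read.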
p53ts 32C kill: qHTS Screen for Compounds that Selectively Target Cancer Cells with p53 Mutations: Cytotoxicity of p53ts Cells at the Permissive Temperature | H1299-p53A138V at 32C, ATP luminescence viability, 24 h | Potency, µM (series often up to 46.1 µM), for inactives: top-dose activity change, negative = cytotoxicity, hits mostly cytotoxic | actives 0.93% (n = 130,000);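 further: 0% = DMSO and -100% = full killing by reference compound; nearly all actives have a fitted effect of over 55% in size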
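Viability by ATPlite luminescence after 24 h compound treatment (up to 46 uM) at the permissive 32C. Cells are H1299 carrying p53 A138V. Scale runs from DMSO basal to 100 uM tamoxifen as full kill; AC50 from Hill fits.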
p53ts 39C kill: qHTS Screen for Compounds that Selectively Target Cancer Cells with p53 Mutations: Cytotoxicity of p53ts Cells at the Nonpermissive Temperature | H1299-p53A138V viability at 39C, ATP luminescence, 24 h | Potency, µM (titrated, usually from 46.1 µM), without a hit: at the highest dose activity change, negative = cell killing, most hits filed as cytotoxic | actives 1.5% (n = 130,000) | AID 902, 2007; further: on the % scale 0 is the no-effect control and ±100 the full control effect; nearly all actives have a fitted effect of over 55% in size
Starred values were filed as active, the others as inactive; ? = inconclusive; / = no result shown; [ ] = another dose, or the depositor's remark. An excerpt weighted towards active compounds, which were near 1.7% of everything screened. Unless noted, the call rests on the fitted dose curve; in most records, active means well fitted curve in the direction sought with a large enough effect; inconclusive means small, poorly fitted or top-dose-only effect, or another doubt; inactive means no such curve, though single readings can be large; an effect the other way counts as inactive or inconclusive. Potency means the concentration at half of the fitted maximal effect.

SMILES | IkB sig inh | Imprint erasure | p53ts 32C kill | p53ts 39C kill
COc1ccc(CC(=O)Nc2cccc(-c3nnc(-c4cccc(C)c4)o3)c2)cc1OC | ? | -47% | 13µM* | ?
CCCC(=O)Nc1ccc(-c2nc3cc(C)c(C)cc3o2)cc1 | 0% | -18% | -6% | 6%
CC(C)Oc1ccc2c(=O)c3cc(C(=O)O)ccc3oc2c1 | 0% | -74% | -27% | ?
Cc1ccc(-n2ncc3c(Nc4cccc(C(F)(F)F)c4)ncnc32)cc1C | ? | 4%[10.9 µM] | -13% | ?
Cc1cc(C)n(-c2ccc(C(=O)Nc3sccc3C(N)=O)cc2)n1 | ? | -51% | ? | ?
O=C(Nc1ccc2oc(-c3ccc4ccccc4c3)nc2c1)c1cc(Br)ccc1Cl | 3% | -12%[10.9 µM] | -24% | ?
O=C(NCc1ccccc1)c1nc(S(=O)(=O)Cc2ccccc2)ncc1Cl | ? | -16%[10.9 µM] | ? | 7.9µM*
COc1ccc(-n2c(SCC(=O)NCc3ccc(C)cc3)nc3n[nH]c(C)c3c2=N)cc1 | 0% | -8%[10.9 µM] | 1% | -16%
Cc1ccc(Cn2c(C(=O)Nc3cccc(Cl)c3)cc3sccc32)cc1 | ? | -4%[10.9 µM] | -9% | -11%
CCC1Oc2ccc(Cl)cc2N(CC(=O)NCCc2ccc(Cl)cc2)C1=O (centres undefined) | ? | -16%[10.9 µM] | 5% | -29%
C=CCn1c(=O)n(CC=C)c(=O)n(CC=C)c1=O | 0% | 7% | -1%[1.84 µM] | 1%
Cc1[nH]c2ccccc2c1C1(O)C(=O)N(Cc2ccccc2)c2ccc(Br)cc21 (centres undefined) | ? | -10%[10.9 µM] | -20% | 13µM*
O=C(CSc1nc2c([nH]c3ccccc32)c(=O)n1-c1ccc(Cl)cc1)NCC1CCCO1 (centres undefined) | 1% | -5%[10.9 µM] | -3% | -2%
Cc1cc(C)c2c(CC(=O)Nc3ccc(F)cc3)coc2c1 | -1% | -6%[10.9 µM] | 5% | -15%
Cc1c(/C=N\NC(=O)C2COc3ccccc3O2)c2ccccc2n1C (centres undefined) | / | / | / | -10%
COc1ccc(C(=O)Nc2ccc3nc(SCC(=O)N4CCOCC4)sc3c2)cc1 | ? | -12%[10.9 µM] | -6% | 18%
CCOc1ccc(NC(=O)c2nc(S(=O)(=O)Cc3ccccc3F)ncc2Cl)cc1 | ? | -40%[10.9 µM] | 14µM* | 7.9µM*
Cc1ccc(C)c(Cn2c(=O)cc(C)c3c(C)nn(C)c32)c1 | ? | -23%[10.9 µM] | -9% | ?
CCn1c(=O)n(CC)c2cc(N3CCCC3)c(NC(=O)Nc3cc(C)cc(C)c3)cc21 | ? | 3%[10.9 µM] | ? | 13µM*
Cc1ccc2nc(Cl)c3cc(C(=O)NCCCN(C)Cc4ccccc4)sc3c2c1 | ? | -9%[10.9 µM] | ? | 13µM*
O=C(COc1ccc(Cl)cc1Cl)NCc1ccncc1 | 1% | -14% | -4% | 0%
CCOC(=O)c1ccc(NC(=O)CC2SCCNC2=O)cc1 (centres undefined) | -4% | 17% | 13µM* | 13µM*
Cc1cc(C)c(NC(=O)Cn2c(=O)n(Cc3ccc(C(=O)NCc4ccc5c(c4)OCO5)cc3)c(=O)c3ccccc32)c(C)c1 | 5% | -29%[10.9 µM] | ? | 5µM*
CCn1c(=N)n(CCOc2ccc(Br)cc2)c2ccccc21 | ? | -17%[10.9 µM] | ? | 13µM*
O=C(c1ccc(Cl)cc1)N1CCCCC(Sc2nnc(-c3ccc4c(c3)OCO4)o2)C1=O (centres undefined) | 1% | -78% | 7.9µM* | ?
SMILES | IkB sig inh | Imprint erasure | p53ts 32C kill | p53ts 39C kill
Cc1ccc(-n2c(SCC(=O)NCc3ccccc3)nc3n[nH]c(C)c3c2=N)cc1Cl | -3% | -1%[10.9 µM] | 6% | 20µM*
CCOc1ccc(-c2cc(C(=O)NCCCN3CCN(CC)CC3)c3ccccc3n2)cc1 | -1% | -14% | 13µM* | 13µM*
Cc1cc(N2CCCCC2)n2ncc(-c3ccccc3)c2n1 | 4% | -25% | 13µM* | ?
Cc1[nH]n(-c2ccccc2)c(=O)c1/C=N\NC(=O)C1COc2ccccc2O1 (centres undefined) | / | / | / | 14µM*
CNCC[C@H](Oc1ccccc1C)c1ccccc1 | -6% | / | -18% | 13µM*
Cc1ccc(NC(=O)CSc2nnc(NC(=O)NC3CCCCC3)s2)cc1 | 3% | 17%[10.9 µM] | -12% | ?
C[C@H]1COC(=O)[C@H]2CCCN2C(=O)[C@@H](C)COC(=O)[C@H](Cc2ccccc2)NC1=O | / | / | 5%[9.22 µM] | 6%[9.22 µM]
O=C(COc1ccccc1Cl)Nc1ccc(Cl)cn1 | -2% | -51% | 13µM* | 16µM*
O=C(c1ccncc1)N1CCC2(CCCN(c3ccccn3)C2)CC1 | 1%[11.4 µM] | / | -4% | 3%
Cn1c(SCc2ccccc2F)nc2c([nH]c3ccccc32)c1=O | 5% | -3%[10.9 µM] | 15% | ?
COc1ccc(NC(=O)c2oc3ccc4c(c3c2C)C(=O)CC(C)(C)O4)cc1OC | ? | ? | 10µM* | 4µM*
CCCCc1nn2c(=O)cc(COC(=O)c3cccc(NC(=O)c4cccs4)c3)nc2s1 | 4% | -8%[10.9 µM] | 8% | -7%
Cc1cc(C)c(NC(=O)Cn2c(=O)n(Cc3ccc4c(c3)OCO4)c(=O)c3ccccc32)c(C)c1 | 3% | 2%[10.9 µM] | 15% | 9%
C[C@@H]1OC2C3=C(C(=O)[C@H]4O[C@@H]4[C@H]3O)[C@@H]1[C@H]1[C@H](C)OC=C3[C@H](O)[C@H]4O[C@H]4/C(=N\OCc4ccccc4)[C@@]321 | / | / | 13%[9.22 µM] | 4µM*
CC(=O)c1cccc(NC(=O)c2oc(=O)c3ccccc3c2-c2ccccc2)c1 | ? | -12%[10.9 µM] | -10% | -6%
O=C(O)c1cccc(COc2ccccc2Cl)c1 | ? | -96% | 10µM* | 13µM*
CCCN(CCC)C(=O)CSc1c2c(nc3ccc(Cl)cc13)CCCC2 | ? | -15%[10.9 µM] | 20µM* | ?
Cc1cc(C)cc(NC(=O)C2CCCN2S(=O)(=O)c2cccc3nsnc23)c1 (centres undefined) | -1% | -3%[10.9 µM] | -5% | -10%
CCOCCCN1C(=O)c2[nH]nc(-c3ccccc3O)c2C1c1ccc(CC)cc1 (centres undefined) | ? | -14%[10.9 µM] | -16% | ?
O=c1cc(-c2ccccc2)[nH]c2nc3ccccc3n12 | ? | -92% | 2µM* | 2µM*
c1ccc(CCc2nn3c(-c4ccncc4)nnc3s2)cc1 | 2% | 4% | 24% | 35%
CCc1c(C)c2ccc(O)c(CN3CCN(c4ccc(OC)cc4)CC3)c2oc1=O | -3% | -14%[10.9 µM] | ? | 7.9µM*
Cc1cc(O)c(C(C)C)cc1Cl | / | 0% | / | /
COc1cc(OC)cc(C(=O)Nc2cc(-c3nc4ccccc4s3)ccc2OC)c1 | 2% | 5%[10.9 µM] | -10% | -5%
COc1ccc(Oc2ncc3nc(CCc4ccccc4)c(=O)n(CCC#N)c3n2)cc1 | 2%[11.4 µM] | / | -5% | 3%
Oc1c(CN2CCN(c3ccccc3)CC2)cc(Br)c2cccnc12 | 9%[11.4 µM] | -20%[10.9 µM] | -4%[9.22 µM] | ?
CCOC(=O)c1[nH]c(C)c(C(=O)NCc2ccccc2Cl)c1C | ? | 15%[10.9 µM] | 0% | -8%
COc1ccc2oc(=O)c(C(=O)Nc3cccc(C(=O)O)c3)cc2c1 | ? | -89%[10.9 µM] | 7.9µM* | 5µM*
CCOc1ccc(NC(=O)Cn2c(=O)n(Cc3ccc(C(=O)NCc4ccc5c(c4)OCO5)cc3)c(=O)c3ccccc32)cc1 | 1% | -18%[10.9 µM] | 2% | 6%
